Assay results published in article PMC10163288.
A selection follows. No count for the full screen is at hand.

B1: il10ra_site1_sap_24_mot_HHH_b1_02665_000000293_0001_1_18_H_._HHH_b2_00244_0001_0000100001_0000001_0_0001_af2pred_0001 (protein)
chain: SSSSDSRELIRLLRRALELLNDGNPEEAEKLLERAQEIAEEANSLNLRVVIEFVLEQVEQHSSSS
B2: il10ra_site1_normal_mot_HHH_b2_08265_af2_000000206_0001_22_38_H_._HHH_b2_05887_0001_0000200025_0000002_0 (protein)
chain: SSSSSDEEEVEELTREIERLLEEGDLEEAARLIQELLRVAYENKDQEAIQLAWELAQLAKSSSSS
B3: il10ra_site1_normal_mot_HHH_b2_08186_000000021_0001_43_56_H_._HHH_b1_08707_0001_0000400035_0000001_0 (protein)
chain: SSSSSDIEELLEEAERLAEEGNPEEALRLLQEALRLIFENQDEELLQELWEVLRLVARLSSSSSS
B4: il10ra_site1_sap_8_mot_HHH_b1_06348_000000162_0001_1_15_H_._HHH_b1_06922_0001_0000100010_0000001_0_0001_af2pred_0001 (protein)
chain: SSSSSEAEKALRWFLRAVEELLKRGNPEAAKLALRDARFAAKFLNDEEIEERLEELEKLLDSSSS
B5: il10ra_site1_sap_18_mot_HHH_b1_04818_af2_000000063_0001_42_55_H_._HHH_b1_04225_af2_0002_0000100001_0000002_0_0001 (protein)
chain: SSSSDETEEVAELMREAVELDHNGDKEEAERVAREALELAEQLNNDVLRIQAEYLEKLIGSSSSS
B6: il10ra_site1_sap_17_mot_HHH_b2_03328_af2_000000127_0001_1_19_H_._HHH_b1_04993_0001_0000100008_0000001_0_0001 (protein)
chain: SSSSSIRERIIRLLYRALRLAAEGNPEEAERLIEEAHELAEELGDPELERYIRILLHFVRSSSSS
B7: il10ra_site1_sap_16_mot_HHH_b2_04251_af2_000000037_0001_42_56_H_._HHH_b1_07004_0001_0000200017_0000001_0_0001 (protein)
chain: SSSSDVRERAARVAIEVLRIAFQQSDPEALRAVWELFRRIIEEGDPELLEELEQLLEELRSSSSS
B8: il10ra_site1_sap_30_mot_HHH_b2_02053_af2_000000006_0001_3_19_H_._HHH_b2_06177_0001_0000100006_0000002_0_0001_af2pred_dldesign_0_af2pred (protein)
chain: SPEIEAIRALLKENLSLACAALAKLLAESGNQEDIALARELARLLFEDPERAKELAEKLLAELAK
B9: il10ra_site1_normal_mot_8756ee2cf497b5429c717dfc0c0bcfd6_0001_000000186_0001_1_13_H_._HHH_b1_07372_0001_0000100003_0000001_1 (protein)
chain: SSSSSEEAREVYELIRRAAELHRNGNPEEAEEVLKEAEELAREANNDVLLFQIEYLLRHIGSSSS
B10: il10ra_site1_sap_16_mot_HHH_b1_00992_000000182_0001_23_40_H_._HHH_b1_02295_af2_0001_0000300017_0000001_0_0001 (protein)
chain: SEQVREIEELLKRNVEQAIAALAHLLAKSGDPELLRLAKELSRLMFQNPEEARKLVEEILEELKK
B11: il10ra_site1_normal_mot_HHH_b2_03220_af2_000000223_0001_23_40_H_._HHH_b1_05042_0001_0000100015_0000001_0 (protein)
chain: SSSSSRELSEEAWELLREILELIYEGDEERAQELLREVEEIAEEANSFALEYTVRILKEQLSSSS
B12: il10ra_site1_sap_22_mot_690a356816548de866c59e88e666ab0a_0001_1_af2_000000025_0001_1_13_H_._HHH_b1_01796_af2_0001_0000400019_0000001_0_0001_af2pred_0001 (protein)
chain: SSSSDIAEADARQAFKLLEIAHEQNDEELLERALELLEYLARLSNDPEAERLLEEAEKLVGSSSS
B13: il10ra_site1_normal_mot_HHH_b1_01082_af2_000000031_0001_3_19_H_._HHH_b1_06064_0001_0000200007_0000001_0 (protein)
chain: SSSSSYEEVKKLIERIVELLRRGDHEEAEKLIRELEELAEELNNPSLRFVVRLLEEVLERLSSSS
B14: il10ra_site1_sap_17_mot_HHH_b1_03763_000000209_0001_22_38_H_._HHH_b1_06016_0001_0000500017_0000001_0_0001 (protein)
chain: SSSSDDDEELLEAALRIAEQALEAGDPESARLILLAAARIAEELGNEELLEEIRRLLEEIRSSSS
B15: il10ra_site1_normal_mot_HHH_b2_04131_000000071_0001_1_16_H_._HHH_b2_02423_af2_0001_0000200002_0000002_0 (protein)
chain: SSSSSSDEELQRLLHELLRLYLKGDPRVEEVAEELRELAEELNNEVARFIVEAVERRLSSSSSSS
B16: il10ra_site1_sap_21_mot_HHH_b1_05126_000000010_0001_38_52_H_._HHH_b2_05985_af2_0001_0000600013_0000001_1_0001 (protein)
chain: SSSSDLEEEIEKLLEELEELIKEGDRERITELALKIVKLIYEAKNAELLRRLWELVKAFYSSSSS
B17: il10ra_site1_normal_mot_HHH_b1_04771_000000013_0001_40_56_H_._HHH_b1_06413_0001_0000200008_0000001_0 (protein)
chain: SSSSDLDERVSRLSQEVFRLALRGNPEEAEKVVEEAIELAEEANNERALRVLRDLEQVLESSSSS
B18: il10ra_site1_normal_mot_HHH_b1_02997_000000220_0001_39_52_H_._HHH_b1_04476_0001_0000500018_0000001_0_af2pred_dldesign_0_af2pred (protein)
chain: SSSSSSSNEEVVALLRRAMEEPDPEEAKRLAEEALRLAQANNNEILAHTAQLLLEQLESSSSSSS
B19: il10ra_site1_sap_25_mot_HHH_b2_05761_af2_000000185_0001_1_18_H_._HHH_b1_05595_af2_0001_0000200006_0000001_0_0001 (protein)
chain: SSSSDEDERYVELSLRFAEWLLKEGDPEAAKRILEAAREIAERANNEELREELEELLEKIGSSSS
B20: il10ra_site1_normal_mot_3af0db62db2b275566dae2e03bf881fa_0001_000000003_0001_37_50_H_._HHH_b2_06527_0001_0000300018_0000001_0_af2pred_0001 (protein)
chain: SSSSSSDLEQQVRAAIWFAKNIHNPTVRRKALEFALKIAEEINNEELVEEIRELLEQVNSSSSSS
B21: il10ra_site1_normal_mot_3c6ad1a4bc7d4f5cf55cee527202d42a_0001_000000108_0001_32_49_H_._HHH_b2_03602_af2_0001_0000600008_0000001_0_af2pred_dldesign_0_af2pred (protein)
chain: SSSSSDKEYYDALVKYYKEALALGKPEAAEKIALKGAEMRLEGKSLEEFEEKAKEILEEESSSSS
B22: il10ra_site1_sap_23_mot_39ab2cb694c8b9c1dc7e65c0d672c93e_0001_000000036_0001_53_65_H_._HHH_b1_07337_0001_0000100009_0000001_0_0001 (protein)
chain: SSSSDEEYKEVKRLIEEIAEALRNNDEELVRELLEELRELAEEINNPAAEFSLRILEEALNSSSS
B23: il10ra_site1_normal_mot_HHH_b2_00277_af2_000000172_0001_1_17_H_._HHH_eva_0065_0002_0000400034_0000001_0 (protein)
chain: DPEKEKLEEEIREVLERFEKGKIDPEEAKELLSRLAFKAARLGDDEAVELAIRAYAAIHQAEQRS
B24: il10ra_site1_normal_mot_HHH_b2_00033_000000036_0001_41_54_H_._HHH_b1_08598_0001_0000300016_0000002_0 (protein)
chain: SSSSSSSDFQELALRALRLLIKRNDKELFQELWRLVKEIAEHGDPELREELEEFLEEISSSSSSS
B25: il10ra_site1_sap_19_mot_2fa031a62b9321f410fa37cb4b35ac9e_0001_af2_000000160_0001_1_14_H_._HHH_b2_08251_af2_0001_0000200005_0000002_0_0001 (protein)
chain: SSSSSDQEEAVELSLEAFRLALRGDPEEARRVLEEALELAEEAGDERMAKVIRDMLRALSSSSSS
B26: il10ra_site1_normal_mot_HHH_b2_00475_000000107_0001_44_57_H_._HHH_b2_01638_af2_0001_0000200008_0000002_0 (protein)
chain: SSSSEEEQRVAELLFRALRLLAEGNPEEAEKVVEEAQKLAEENNDEELRKYVEILRHFIESHSSS
B27: il10ra_site1_sap_16_mot_8756ee2cf497b5429c717dfc0c0bcfd6_0001_000000186_0001_1_13_H_._HHH_b1_03338_0001_0000100002_0000003_0_0001 (protein)
chain: SSSSTLEWSVKFMLEIVEELLERGDKEKAEHLLEALLRHLKEAGDPELLREVEELLEEVRKSSSS
B28: il10ra_site1_normal_mot_HHH_b2_02116_af2_000000165_0001_41_55_H_._HHH_b1_06457_0001_0000100001_0000001_0 (protein)
chain: SSSDHERAVELLLRAAEIAFERGNPHQARAAIRLAREIAERINDEELEELVEEVERRLEESSSSS
B29: il10ra_site1_sap_14_mot_HHH_b1_08411_af2_000000053_0001_1_20_H_._HHH_b1_08108_0001_0000200028_0000001_0_0001 (protein)
chain: SSSSSSDEYREAYELIEEAFHIEDEEEARELLEEAKELAERAGNWALRFAIQLLLEDLSSSSSSS
B30: il10ra_site1_sap_24_mot_HHH_b1_06912_af2_000000235_0001_1_15_H_._HHH_b1_04651_0001_0000100003_0000001_0_0001 (protein)
chain: SSSSDQELYRKVEELIEEAIELQRRGNPEEARRLLEELLEELEELNNPNMLYNVRHLLKAISSSS
B31: il10ra_site1_sap_19_mot_HHH_b1_05021_af2_000000167_0001_42_56_H_._HHH_b1_02196_0001_0000400015_0000002_0_0001 (protein)
chain: SSSSDAEEYLREVAVELLELFREGDPEKAEELLEEAREFLEEKGNRELVRMIEFQFRASEWSSSS
B32: il10ra_site1_normal_mot_HHH_b1_02397_af2_000000085_0001_39_57_H_._HHH_b1_03194_0001_0000100004_0000002_0 (protein)
chain: SSSSSSDVEELLERLEELLEEGNHEEAARLLQEALRHAFRNSDPELLKELHEFAKRLASSSSSSS
B33: il10ra_site1_sap_15_mot_HHH_b1_03531_000000273_0001_41_54_H_._HHH_b2_00993_0001_0000200012_0000001_0_0001_af2pred_0001 (protein)
chain: SSSSTEEEIRELLEEVEELIERGNNHEAAKLLKKLAELISELNNDELLKELRELAQLVIRVSSSS
B34: il10ra_site1_normal_mot_HHH_b1_06789_af2_000000041_0001_1_20_H_._HHH_b2_03029_0001_0000300011_0000002_0 (protein)
chain: SSSSSAEYLVRQALKAAKRLYEQGDPERAKEAIEIAENLARNANNPELEKLVEEFAEELENSSSS
B35: il10ra_site1_normal_mot_HHH_b2_00033_000000036_0001_41_54_H_._HHH_b1_00990_0001_0000100001_0000001_0 (protein)
chain: SSSDETEEASELAAEAIRLAIRLGDEEIFQELWELFKLVIREGDPEVTERLEELLEELRERSSSS
B36: il10ra_site1_sap_20_mot_HHH_b1_02766_af2_000000078_0001_42_56_H_._HHH_b2_04892_0001_0001000047_0000001_0_0001 (protein)
chain: SSSSDELSEEAMKLIERASELDQNGNPEEAKEVLERAEELAEEAGNRVLAWNIRFLLRRLSSSSS
B37: il10ra_site1_sap_22_mot_HHH_b2_03328_af2_000000127_0001_1_19_H_._HHH_b1_06177_0001_0000200023_0000001_0_0001 (protein)
chain: SSSSTQELYELLRRIVELDHKGNLEEAERLLEELEELARERNDPNIRMQVEFLEEIIRRNLSSSS

Biological target: il10ra, Q13651
Sequence (Q13651 whole entry): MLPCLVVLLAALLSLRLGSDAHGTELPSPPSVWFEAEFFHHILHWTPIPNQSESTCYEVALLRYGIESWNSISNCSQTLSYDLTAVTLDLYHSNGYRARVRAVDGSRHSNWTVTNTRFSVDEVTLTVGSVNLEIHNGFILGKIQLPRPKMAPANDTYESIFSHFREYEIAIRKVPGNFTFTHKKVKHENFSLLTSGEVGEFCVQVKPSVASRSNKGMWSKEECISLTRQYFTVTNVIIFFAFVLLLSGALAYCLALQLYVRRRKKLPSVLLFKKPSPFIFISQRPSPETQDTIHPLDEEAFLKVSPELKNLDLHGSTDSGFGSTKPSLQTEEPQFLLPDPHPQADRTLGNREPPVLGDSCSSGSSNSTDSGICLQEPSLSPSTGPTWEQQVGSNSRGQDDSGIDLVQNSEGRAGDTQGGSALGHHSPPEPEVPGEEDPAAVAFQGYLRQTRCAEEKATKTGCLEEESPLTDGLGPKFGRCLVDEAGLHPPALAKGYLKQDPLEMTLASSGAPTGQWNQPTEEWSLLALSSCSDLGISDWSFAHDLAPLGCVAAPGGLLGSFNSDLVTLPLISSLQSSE
Test: yeast display titration

Apparent Kd, inactive:
B1 no binding seen, B2 no binding seen, B3 no binding seen, B4 no binding seen, B5 no binding seen, B6 no binding seen, B7 no binding seen, B8 no binding seen, B9 no binding seen, B10 no binding seen, B11 no binding seen, B12 no binding seen, B13 no binding seen, B14 no binding seen, B15 no binding seen, B16 no binding seen, B17 no binding seen, B18 no binding seen, B19 no binding seen, B20 no binding seen, B21 no binding seen, B22 no binding seen, B23 no binding seen, B24 no binding seen, B25 no binding seen, B26 no binding seen, B27 no binding seen, B28 no binding seen, B29 no binding seen, B30 no binding seen, B31 no binding seen, B32 no binding seen, B33 no binding seen, B34 no binding seen, B35 no binding seen, B36 no binding seen, B37 > 1760 nM
